GPR151 activ: activators of human GPR151, primary screen, cell-based, PathHunter beta-arrestin, luminescence. G-protein coupled receptor 151 (Homo sapiens), Q8TDV0. PathHunter beta-arrestin GPR151 cells. activation, % at 11.2 µM. hit rate 1% among 650,000. AID 1508602, 2020; in the data active = activation above about 4.9%;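 note: 0% = median of compound wells and 100% = cells with positive control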
Target sequence (Q8TDV0 whole entry, looked up): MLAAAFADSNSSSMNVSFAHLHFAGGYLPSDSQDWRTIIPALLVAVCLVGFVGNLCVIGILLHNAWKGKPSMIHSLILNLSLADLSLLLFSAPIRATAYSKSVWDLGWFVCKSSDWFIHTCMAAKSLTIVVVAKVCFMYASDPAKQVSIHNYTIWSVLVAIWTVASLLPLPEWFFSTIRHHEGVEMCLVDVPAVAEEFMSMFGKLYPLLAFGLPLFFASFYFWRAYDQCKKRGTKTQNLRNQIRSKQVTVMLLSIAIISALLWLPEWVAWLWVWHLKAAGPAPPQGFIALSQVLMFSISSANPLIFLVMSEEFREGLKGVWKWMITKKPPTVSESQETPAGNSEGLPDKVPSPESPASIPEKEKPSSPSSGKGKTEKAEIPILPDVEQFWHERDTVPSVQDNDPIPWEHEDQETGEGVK
TEAD-YAP block: TEAD-YAP interaction inhibition, primary screen, TEAD-YAP interaction inhibitor project, luminescence, HEK-TIYL cells. TEAD-Gal4/YAP UAS-luciferase luminescence. inhibition, % at 9.12 µM. hit rate 1.4% among 640,000. AID 1259422, 2018; in the data active = inhibition above about 32%;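 note: 0% = median of test compound wells and 100% = reference inhibitor wells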
MITF primary: MITF inhibitors, primary screen, biochemical, AlphaScreen, human; Microphthalmia-associated transcription factor (Homo sapiens), O75030; AlphaScreen MITF homodimerization, bead proximity signal; hit rate 0.91% among 650,000; inhibition, % at 2.6 µM; in the data active = inhibition above about 50%;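 note: 0% = vehicle wells with protein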
FBW7 activator: FBW7 E3 ligase activators, primary screen, biochemical, AlphaScreen, human; F-box/WD repeat-containing protein 7 (Homo sapiens), Q969H0; AlphaScreen FBW7–phospho-cyclin E peptide binding, activator screen; normalized activity (activation), % at 26.1 µM; hit rate 0.13% among 650,000; AID 1259310, 2017; in the data active = normalized activity above about 1.9%;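 note: purified mutant Fbw7 with reduced substrate affinity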
* marks the source's active call; other numbers are inactive results. The list is not random: actives were taken first. Their share in the collection is about 3.5%.

What do the screens show for `COc1ccc(C(=O)[C@@H]2[C@@H](c3ccccc3F)C(C#N)(C#N)[C@H]3C=Cc4ccccc4N23)cc1`?
GPR151 activ: 0.4; TEAD-YAP block: 66.9*; MITF primary: -0.3; FBW7 activator: -0.1

Results for CCOc1ccc(-c2nc3n(n2)C(=O)CC(c2cccc(F)c2)S3)cc1OCC (stereo not given) ?
GPR151 activ: -0.2; TEAD-YAP block: 5.2; MITF primary: 5.8; FBW7 activator: 0.1

How did COc1ccc(C(=O)N2CCC(N3CCCC3)CC2)cc1 do in these assays?
GPR151 activ: 3.8; TEAD-YAP block: -0.5; MITF primary: 30.5; FBW7 activator: -0.1

Results for COC(=O)c1ccc(C(=O)OC)c(NC(=O)CSc2nnc(-c3ccco3)o2)c1 ?
GPR151 activ: 2.8; TEAD-YAP block: -4.2; MITF primary: -5.5; FBW7 activator: 0.4

How did COc1ccc(Cl)cc1NC(=O)C(=O)c1ccccc1NC(C)=O do in these assays?
GPR151 activ: 1.4; TEAD-YAP block: -3.5; MITF primary: 2.6; FBW7 activator: -0.1

What do the screens show for `Cc1cccc(Nc2nc(NCc3ccco3)c3ccccc3n2)c1`?
GPR151 activ: -0.1; TEAD-YAP block: 60.0*; MITF primary: -0.7; FBW7 activator: -0.1

What do the screens show for `COc1ccc(/C=N\NC(=O)c2n[nH]c3c2CCCC3)c(OC)c1OC`?
GPR151 activ: 0.8; TEAD-YAP block: 61.4*; MITF primary: -2.7; FBW7 activator: 0.9

What do the screens show for `CCOc1ccc(-n2c(=S)sc3c(=O)n(-c4ccccc4)c(SCc4nc5ccccc5[nH]4)nc32)cc1`?
GPR151 activ: -2.6; TEAD-YAP block: 1.6; MITF primary: -4.5; FBW7 activator: 0.8

How did CCOc1cc(C(=S)N2CCCCC2)ccc1O do in these assays?
GPR151 activ: 1.7; TEAD-YAP block: 0.0; MITF primary: 2.7; FBW7 activator: 0.0

Results for Cc1ccc2[nH]c(=O)c(CN(CC3COCCO3)C(=O)Nc3ccccc3Cl)cc2c1 (stereo not given) ?
GPR151 activ: -1.0; TEAD-YAP block: 36.6*; MITF primary: 3.2; FBW7 activator: 0.1

Results for COc1ccc(/C=C/c2nc3ccccc3n2C)cc1 ?
GPR151 activ: -10.6; TEAD-YAP block: 98.3*; MITF primary: -7.5; FBW7 activator: 0.4

How did COc1ccc(-c2nnc3n2N=C(c2ccc4c(c2)OCCO4)CS3)cc1 do in these assays?
GPR151 activ: -1.3; TEAD-YAP block: 45.6*; MITF primary: 7.0; FBW7 activator: 0.0

What do the screens show for `COC(=O)CSc1nc2ccccc2n1CC(=O)NC1CCCC1`?
GPR151 activ: -0.6; TEAD-YAP block: 0.2; MITF primary: 13.1; FBW7 activator: 0.1

How did COc1cccc(-c2nc(CS(=O)(=O)CC(=O)NCCCN3CCCC3=O)c(C)o2)c1 do in these assays?
GPR151 activ: 0.5; TEAD-YAP block: 8.5; MITF primary: -12.7; FBW7 activator: -0.5

What do the screens show for `N#CCc1c(C#N)c(N)nc(N2CCC(C(N)=O)CC2)c1C#N`?
GPR151 activ: -2.0; TEAD-YAP block: -11.6; MITF primary: -3.7; FBW7 activator: 0.0

What do the screens show for `Cc1nnc(SCC(=O)Nc2nc3c(s2)CC(C)CC3)s1` (stereo not given)?
GPR151 activ: 0.4; TEAD-YAP block: -16.4; MITF primary: 1.6; FBW7 activator: -0.1

What do the screens show for `Cc1cc2c(cc1C)CN(c1cccc(C(=O)O)c1)C2`?
GPR151 activ: -0.6; TEAD-YAP block: 34.3*; MITF primary: 8.8; FBW7 activator: -0.1

How did Oc1cccc2ccc(/C=C/c3ccccc3)nc12 do in these assays?
GPR151 activ: -7.0; TEAD-YAP block: 32.2*; MITF primary: 1.9; FBW7 activator: -0.1

What do the screens show for `CCc1cc(-c2n[nH]c(C)c2-c2nc3ccccc3s2)c(O)cc1OC`?
GPR151 activ: -0.5; TEAD-YAP block: 35.0*; MITF primary: 7.1; FBW7 activator: -0.2

What do the screens show for `COc1ccc2nc(NC(=O)c3ccoc3C)sc2c1`?
GPR151 activ: -9.6; TEAD-YAP block: 58.8*; MITF primary: 10.4; FBW7 activator: -0.1

Results for NC(=O)c1ccc(-c2ccc(N3CCOCC3)nc2)s1 ?
GPR151 activ: -11.8; TEAD-YAP block: 50.1*; MITF primary: 18.0; FBW7 activator: 0.1

Results for COc1ccccc1-n1c(SC)nc2c(sc(=S)n2CCc2ccccc2)c1=O ?
GPR151 activ: -1.4; TEAD-YAP block: -5.3; MITF primary: -19.9; FBW7 activator: 0.1

Assay outcomes deposited in PubChem BioAssay by The Scripps Research Institute Molecular Screening Center.
